Experimental data: PubChem BioAssay (Tox21)
Inconclusive results are not listed. Active and inactive are the calls of the source. Unless noted, calls follow the shape of the full dose curve.

Columns and labels:
[1] = Nuclear factor erythroid 2-related factor 2/antioxidant responsive element (Nrf2/ARE) small molecule agonists: qHTS cell viability counter screen in human keratinocytes (AID 1919968; active = well fitted curve in the direction sought with a large enough effect in the repeat runs; an effect the other way counts as inactive or inconclusive; also: nearly all actives have a fitted effect of over 55% in size)
In short: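 In human HaCaT keratinocytes stably expressing an ARE-driven luciferase, compound exposure lasted 23 h at 37 C under 5% CO2. Viable cells are quantified with a protease-based fluorogenic reagent (CellTiter-Fluor) read 1 h after addition.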

[2] = Nuclear factor erythroid 2-related factor 2/antioxidant responsive element (Nrf2/ARE) small molecule agonists: luciferase reporter gene qHTS assay in human keratinocytes (AID 1919969); also: nearly all actives have a fitted effect of over 35% in size
[3] = biological target: Gonadotropin-releasing hormone receptor (Homo sapiens) (UniProt P30968); experiment: Human gonadotropin-releasing hormone receptor (GnRHR) small molecule agonists, calcium flux assay in GnRHR-HEK293 cells (AID 1920063); also: nearly all actives have a fitted effect of over 35% in size
Gonadotropin-releasing hormone receptor (Homo sapiens), sequence (P30968 whole entry, looked up): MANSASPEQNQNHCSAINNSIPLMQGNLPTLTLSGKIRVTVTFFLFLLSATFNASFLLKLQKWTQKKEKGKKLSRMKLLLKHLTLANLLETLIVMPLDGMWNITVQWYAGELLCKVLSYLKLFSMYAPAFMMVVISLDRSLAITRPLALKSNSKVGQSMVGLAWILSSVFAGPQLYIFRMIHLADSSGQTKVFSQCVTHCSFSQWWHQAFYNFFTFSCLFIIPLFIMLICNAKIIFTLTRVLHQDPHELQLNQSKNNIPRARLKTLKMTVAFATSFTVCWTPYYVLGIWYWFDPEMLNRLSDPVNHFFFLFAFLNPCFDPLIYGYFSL
In short: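 Intracellular calcium rise is the read-out: engineered human GnRHR HEK293 cells, dye-loaded, are exposed to DMSO-dissolved compounds and fluorescence at Ex/Em 480/540 is tracked for 3 min.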

[4] = biological target: KiSS-1 receptor (Homo sapiens) (UniProt Q969F8); experiment: Human kisspeptin (KISS1R) small molecule agonists, calcium flux assay in KISS1R-HEK293 cells (AID 1920064; active = well fitted curve in the direction sought with a large enough effect in the repeat runs; an effect the other way counts as inactive or inconclusive)
KiSS-1 receptor (Homo sapiens), sequence (Q969F8 whole entry, looked up): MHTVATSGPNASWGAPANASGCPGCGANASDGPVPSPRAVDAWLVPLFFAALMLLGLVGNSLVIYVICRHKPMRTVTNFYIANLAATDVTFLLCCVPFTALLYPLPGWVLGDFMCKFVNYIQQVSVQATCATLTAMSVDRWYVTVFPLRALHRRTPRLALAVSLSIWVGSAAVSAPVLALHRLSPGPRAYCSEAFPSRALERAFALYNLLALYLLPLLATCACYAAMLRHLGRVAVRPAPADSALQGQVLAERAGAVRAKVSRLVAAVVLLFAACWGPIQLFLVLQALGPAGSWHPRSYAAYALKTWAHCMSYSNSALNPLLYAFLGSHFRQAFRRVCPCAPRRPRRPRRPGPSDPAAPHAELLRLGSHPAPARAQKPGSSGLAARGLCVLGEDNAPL
In short: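 Concentration-response testing used 15 concentrations in triplicate on human KISS1R-expressing HEK293 cells. Calcium-dependent fluorescence (Ex/Em 480/540) was followed kinetically for 3 min after compound transfer.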

[5] = G protein-coupled receptor (GPCR) small molecule agonists, calcium flux assay: HEK293 wild type cell line counter screen (AID 1920065)
In short: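 Fluorescence intensity signals activation. After overnight (18 h) culture and a 1 h calcium dye load at 37 C, compounds are added by pin tool and the plate read at 480/540 nm for 3 min in 1 s steps.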

[6] = p53 small molecule agonists, cell-based qHTS assay with human liver microsomes (AID 1963577);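 also: p53 response element beta-lactamase reporter cells with liver microsomes plus NADPH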
In short: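 Metabolically competent format: test substances, human liver microsomes and NADPH (both 0.5 mg/mL final) incubated with p53RE-bla cells 16 h at 37 C. Beta-lactamase reporter signal then quantified by fluorescence.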

[7] = p53 small molecule agonists, cell-based qHTS assay with human liver microsomes: qHTS cell viability counter screen (AID 1963579); also: nearly all actives have a fitted effect of over 45% in size
In short: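 Tox21 library compounds, delivered from DMSO stocks, were tested on p53RE-bla cells together with 0.5 mg/mL human liver microsomes and 0.5 mg/mL NADPH (final) over 16 h at 37 C; CellTiter-Glo luminescence served as the cytotoxicity measure.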

[8] = p53 small molecule agonists, cell-based qHTS assay with rat liver microsomes: qHTS cell viability counter screen (AID 1963580); also: nearly all actives have a fitted effect of over 45% in size
In short: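 Cytotoxicity counter screen: intracellular ATP read by CellTiter-Glo luminescence in the p53 reporter wells. HCT-116 p53RE-bla cells were treated for 16 h at 37 C alongside rat liver microsomes and NADPH, each 0.5 mg/mL final.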

[9] = p53 small molecule agonists, cell-based qHTS assay: qHTS cell viability counter screen (AID 1963581); also: nearly all actives have a fitted effect of over 45% in size
In short: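 Luminescence from CellTiter-Glo, reflecting ATP content, serves as the cytotoxicity measure; it is taken after the 2 h reporter substrate step in HCT-116 p53RE-bla cells dosed for 16 h at 37 C.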

[10] = biological target: 5-hydroxytryptamine receptor 2A (Homo sapiens) (UniProt P28223); experiment: 5-hydroxytryptamine receptor 2A (HTR2A) small molecule antagonists, cell-based qHTS assay (AID 1963586); also: nearly all actives have a fitted effect of over 45% in size
5-hydroxytryptamine receptor 2A (Homo sapiens), sequence (P28223 whole entry, looked up): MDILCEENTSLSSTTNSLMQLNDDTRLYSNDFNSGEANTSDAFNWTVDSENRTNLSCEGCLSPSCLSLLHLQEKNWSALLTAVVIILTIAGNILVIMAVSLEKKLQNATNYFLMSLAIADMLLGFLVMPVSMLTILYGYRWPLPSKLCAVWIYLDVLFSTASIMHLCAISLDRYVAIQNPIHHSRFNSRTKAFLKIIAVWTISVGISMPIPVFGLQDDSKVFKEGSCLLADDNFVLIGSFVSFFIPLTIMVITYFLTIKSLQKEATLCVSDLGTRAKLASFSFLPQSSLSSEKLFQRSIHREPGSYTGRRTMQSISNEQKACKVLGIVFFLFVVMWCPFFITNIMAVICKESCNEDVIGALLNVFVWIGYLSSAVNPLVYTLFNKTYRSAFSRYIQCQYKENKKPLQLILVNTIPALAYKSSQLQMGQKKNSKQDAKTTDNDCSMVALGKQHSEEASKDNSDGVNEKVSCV
In short: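 CHO cells stably expressing human HTR2A were plated for 18 h at 37 C, then loaded with calcium dye for 1 h. Compounds were preincubated 5 min at room temperature before DOI (4 nM solution) was added. Kinetic fluorescence was read for 3 min.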

[11] = biological target: 5-hydroxytryptamine receptor 2A (Homo sapiens) (UniProt P28223); experiment: 5-hydroxytryptamine receptor 2A (HTR2A) small molecule agonists, cell-based qHTS assay (AID 1963587); also: nearly all actives have a fitted effect of over 30% in size
In short: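 Kinetic calcium-flux fluorescence (2 min, 1 sec intervals) after compound addition in agonist mode. HTR2A-CHO cells were cultured 18 h, then dye-loaded 1 h at 37 C.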

[12] = biological target: Muscarinic acetylcholine receptor M1 (Homo sapiens) (UniProt P11229); experiment: Cholinergic receptor muscarinic 1 (CHRM1) small molecule antagonists, cell-based qHTS assay (AID 1963588); also: nearly all actives have a fitted effect of over 40% in size
Muscarinic acetylcholine receptor M1 (Homo sapiens), sequence (P11229 whole entry, looked up): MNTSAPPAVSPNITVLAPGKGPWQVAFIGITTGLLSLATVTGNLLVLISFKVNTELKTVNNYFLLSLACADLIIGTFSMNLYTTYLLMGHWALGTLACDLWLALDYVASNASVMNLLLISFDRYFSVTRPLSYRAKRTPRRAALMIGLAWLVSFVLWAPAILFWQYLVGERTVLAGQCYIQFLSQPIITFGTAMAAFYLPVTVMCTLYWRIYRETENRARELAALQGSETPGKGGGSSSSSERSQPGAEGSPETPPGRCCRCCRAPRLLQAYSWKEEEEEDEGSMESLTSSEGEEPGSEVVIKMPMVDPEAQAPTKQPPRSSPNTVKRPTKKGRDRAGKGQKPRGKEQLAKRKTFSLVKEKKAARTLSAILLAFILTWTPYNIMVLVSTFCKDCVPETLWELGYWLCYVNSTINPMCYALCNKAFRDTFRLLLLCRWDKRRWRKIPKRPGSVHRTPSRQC
In short: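 Compounds were tested at 15 concentrations in three independent runs. Dye-loaded CHRM1-CHO cells were exposed 5 min at room temperature before stimulation by acetylcholine added at 50nM. Intracellular calcium was read kinetically on FDSS for 3 min.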

[13] = biological target: Muscarinic acetylcholine receptor M1 (Homo sapiens) (UniProt P11229); experiment: Cholinergic receptor muscarinic 1 (CHRM1) small molecule agonists, cell-based qHTS assay (AID 1963589); also: nearly all actives have a fitted effect of over 35% in size
In short: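 Fluorescent calcium dye reports M1 activation in stably transfected CHO cells. Compounds, 15 concentrations, added after 1 h dye loading at 37 C; kinetic reading at 1 sec intervals.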

[14] = cAMP Responsive Elements (CRE) small molecule agonists, cell-based qHTS assay (AID 1963590)
In short: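 Compound exposure lasted 3 h at 37 C/5% CO2 in CRE-bla HEK 293T cells grown in assay medium with 10% dialyzed FBS and 25 mM HEPES. Reporter signal came from LiveBLAzer B/G FRET substrate, 2 h, room temperature.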

[15] = cAMP Responsive Elements (CRE) small molecule antagonists, cell-based qHTS assay (AID 1963591; active = well fitted inhibition curve with a large enough effect in the signal ratio in the repeat runs, not every such curve was filed as active; the % refers to the signal ratio)
In short: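 Stimulation used NKH477 at a final 0.25 uM for 3 h in compound-treated CRE-bla HEK293T cells, seeded 18 h beforehand. Reporter activity was measured with LiveBLAzer B/G FRET substrate after 2 h at room temperature.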

[16] = biological target: Beta-2 adrenergic receptor (Homo sapiens) (UniProt P07550); experiment: Adrenergic beta2 receptor (ADRB2) small molecule antagonists, cell-based qHTS assay (AID 1963592); also: series mostly up to about 92 µM; nearly all actives have a fitted effect of over 50% in size
Beta-2 adrenergic receptor (Homo sapiens), sequence (P07550 whole entry, looked up): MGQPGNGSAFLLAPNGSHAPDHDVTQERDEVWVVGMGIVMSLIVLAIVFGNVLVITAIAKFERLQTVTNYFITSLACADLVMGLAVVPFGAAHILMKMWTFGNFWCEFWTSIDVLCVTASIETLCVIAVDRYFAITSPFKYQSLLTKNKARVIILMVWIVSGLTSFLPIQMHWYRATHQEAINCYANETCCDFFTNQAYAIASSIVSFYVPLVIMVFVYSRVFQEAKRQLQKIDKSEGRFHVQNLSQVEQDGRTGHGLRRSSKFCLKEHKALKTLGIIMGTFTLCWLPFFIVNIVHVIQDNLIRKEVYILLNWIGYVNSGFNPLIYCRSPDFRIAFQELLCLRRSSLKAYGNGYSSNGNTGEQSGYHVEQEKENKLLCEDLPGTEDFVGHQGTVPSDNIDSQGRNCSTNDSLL
In short: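 Assay format: CHO-ADRB2 cells, 18-20hr seeding at 37C/5% CO2, then compound plus 1nM isoproterenol agonist mix for 0.5hr RT. Homogeneous time-resolved fluorescence cAMP detection after 1hr, expressed as 665/615 nm ratio.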

[17] = biological target: D(2) dopamine receptor (Homo sapiens) (UniProt P14416); experiment: Dopamine D2 receptor (DRD2) small molecule antagonists, cell-based qHTS assay (AID 1963595; active = well fitted inhibition curve with a large enough effect in the signal ratio in the repeat runs, with a control signal flat; the % refers to the signal ratio)
D(2) dopamine receptor (Homo sapiens), sequence (P14416 whole entry, looked up): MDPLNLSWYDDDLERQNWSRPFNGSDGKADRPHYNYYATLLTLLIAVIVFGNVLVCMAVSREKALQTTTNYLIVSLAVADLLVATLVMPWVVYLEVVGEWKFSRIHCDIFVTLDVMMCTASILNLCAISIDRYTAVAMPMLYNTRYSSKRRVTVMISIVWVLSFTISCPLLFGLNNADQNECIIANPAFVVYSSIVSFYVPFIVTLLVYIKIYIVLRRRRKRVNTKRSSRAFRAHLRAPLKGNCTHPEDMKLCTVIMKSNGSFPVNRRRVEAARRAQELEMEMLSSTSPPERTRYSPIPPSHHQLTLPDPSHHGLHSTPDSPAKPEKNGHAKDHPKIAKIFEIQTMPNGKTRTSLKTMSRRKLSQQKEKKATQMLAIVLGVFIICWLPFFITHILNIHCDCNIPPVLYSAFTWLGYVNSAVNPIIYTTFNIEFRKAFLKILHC
In short: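 Readout: HTRF cAMP, cAMP-d2 competing with cellular cAMP for anti-cAMP cryptate, read after 1 h. Cells: DRD2-HEK293. Conditions: 0.1 mM Ro20-1724, 12 nM quinpirole, 200 nM NKH477, 30 min RT.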

[18] = p53 small molecule agonists, cell-based qHTS assay (AID 1963582; active = well fitted activation curve with a large enough effect in the signal ratio in the repeat runs, not every such curve was filed as active; the % refers to the signal ratio)
In short: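 After plating, p53RE-bla cells sat 5 h in the incubator; compounds or DMSO vehicle were pinned in; a 16 h incubation at 37 C followed; FRET substrate was added and, 2 h later at RT, fluorescence was measured.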

[19] = biological target: D(2) dopamine receptor (Homo sapiens) (UniProt P14416); experiment: Dopamine D2 receptor (DRD2) small molecule agonists, cell-based qHTS assay (AID 1963594); also: nearly all actives have a fitted effect of over 35% in size
In short: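 cAMP accumulation in DRD2-HEK293 cells measured by HTRF after 1 h detection; compounds added 10 min before NKH477 (200nM […]) forskolin-analogue stimulation, 30 min at room temperature, with Ro20-1724 present at 0.1 mM final.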
% is scaled to controls: 0 for no effect and ±100 for the full control effect.

CCCCS(=O)(=O)N[C@@H](Cc1ccc(OCCCCC2CCNCC2)cc1)C(=O)O
inactive: Potency [1] | Potency [2] | Potency [3] | outcome [4] | outcome [5] | Potency [6] | Potency [7] | Potency [8] | Potency [9] | Potency [10] | Potency [11] | Potency [12] | Potency [13] | Potency [14] | Potency [15] | Potency [16] | Potency [17]

O=C=NCc1cccc(CN=C=O)c1
inactive: activity change, negative = cytotoxicity [1] 3.98% [at 19 µM] | activity, positive = activation [2] -9.19% [at 19 µM] | activity change [3] -0.327% [at 11.8 µM, active compounds read high] | activation [4] 0.462% [at 15.8 µM] | activation [5] 0.869% [at 11.8 µM] | activation [6] -0.418% [at 13.5 µM] | activity change, negative = cytotoxicity [7] 2.85% [at 13.5 µM] | activity change, negative = cytotoxicity [8] 10.6% [at 13.5 µM] | activity change, negative = cytotoxicity [9] 8.14% [at 13.5 µM] | activation [18] -3.35% [at 13.5 µM] | activity, negative = inhibition [10] 11.7% [at 12.7 µM] | activation [11] 3.99% [at 15.9 µM] | activity, negative = inhibition [12] -10.9% [at 12.6 µM] | activation [14] 1.18% [at 19 µM] | activity change, negative = inhibition [15] 0.972% [at 18.9 µM] | activity change, negative = inhibition [16] -5.04% [at 19 µM] | activation [19] -2% [at 19 µM] | activity change, negative = inhibition [17] 2.32% [at 18.9 µM]

O=C(O)c1ccc(Cl)cc1Cl
inactive: Potency [1] | Potency [2] | Potency [3] | outcome [4] | outcome [5] | Potency [6] | Potency [7] | Potency [8] | Potency [9] | Potency [18] | Potency [10] | Potency [11] | Potency [12] | Potency [13] | Potency [14] | Potency [15] | Potency [16] | Potency [17]

Cc1ccc2nc(N)[nH]c(=O)c2c1Sc1ccncc1
inactive: Potency [1] | Potency [2] | Potency [3] | outcome [4] | outcome [5] | Potency [6] | Potency [7] | Potency [8] | Potency [9] | Potency [10] | Potency [11] | Potency [12] | Potency [13] | Potency [15] | Potency [16] | Potency [19] | Potency [17]

O=C(O)Cc1c(Cl)ccc(Cl)c1Cl
inactive: Potency [1] | Potency [2] | Potency [3] | outcome [4] | outcome [5] | Potency [6] | Potency [7] | Potency [8] | Potency [9] | Potency [10] | Potency [11] | Potency [12] | Potency [13] | Potency [16] | Potency [19] | Potency [17]

ClCCl
inactive: Potency [1] | Potency [2] | Potency [3] | outcome [4] | outcome [5] | Potency [6] | Potency [7] | Potency [8] | Potency [9] | Potency [18] | Potency [10] | Potency [11] | Potency [13] | Potency [14] | Potency [15] | Potency [16] | Potency [19] | Potency [17]

COc1ccc(OC(=O)N(CC(=O)O)Cc2ccc(OCCc3nc(-c4ccccc4)oc3C)cc2)cc1
inactive: Potency [1] | Potency [2] | Potency [3] | outcome [4] | outcome [5] | Potency [6] | Potency [7] | Potency [8] | Potency [9] | Potency [18] | Potency [12] | Potency [13] | Potency [16] | Potency [19] | Potency [17]
